About 3,700 (7%) of roughly 53,000 sequences were called active. The full list was thinned out, with actives kept by preference. Unmarked numbers belong to inactive results.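 Rule for the calls: active = gene knockdowns whose robust z-score for IL-1 alpha signal is at least 2 or at most -2, so actives lie on both sides; inactive = the rest.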

The nature of this assay: Components of the Cytosolic LPS Sensing Pathway: Gene Identification via Genome-wide siRNA Screen.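 Note: robust z of the log signal after scaling to non-targeting control siRNA wells of the plate.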 As to conditions: RAW264.7 macrophages, IL-1a HTRF, actives lie on both sides, screened at 100 nM (by protocol), cells primed 5 h with Pam3CSK4 first. The gist of the method:
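Three distinct siRNAs per gene were tested singly at 100 nM in RAW264.7 macrophages. Following Pam3CSK4 priming and 24 hour LipidA transfection, IL-1a secretion was read by HTRF.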
(In general: In TR-FRET formats the signal depends on donor and acceptor labels being close together.)
GGUCAGAAUCUUUGUUCCUTT against Ndufs4: the z-score was -0.912.

Consider GGACAUUGACACUUCCCUGTT against P2rx5, for which the z-score was -1.85.

Turning to GGAAUUAUAAAAGACCACGTT against Kctd12b, the z-score was 2.39 (active).

Regarding GGACAAGUCGAGUUUCAAGTT against Zfp503, the z-score was 1.98.

For the sequence UGCGAGCUCACUGAUGUACTT against Adam34l, the z-score is -1.69.

For GCACACAUCAAGAAACUUGTT against Mxi1, the z-score was 0.963.

Regarding CCCAGGUGAGGAUUGAUAATT against Rit2, the z-score is 0.667.

As for GGUUGUUCGUGGACACUACTT against Rpl26, the z-score is -0.404.

In the case of GGAAGCAGAAGCUAAAGUGTT against Ubap1, the z-score is 2.11 (active).

On to GGACAAAACUAAACAGCAATT against Smarcal1, for which the z-score is -0.662.

Turning to GGCUUGACUGAAUAAUAAUTT against Gpr157, the z-score is -0.424.

Consider GGGCUCCUUUUUUUUUUUUTT against Frat1, for which the z-score is -2.55 (active).

Take GCCACUCUUAGUGCUAACUTT against Tctn3: the z-score was -1.25.

Turning to GGCCCACAGUUUGUGACUGTT against Larp7, the z-score was -1.1.

In the case of GCCUUGGCUGAAACUCUCATT against Cybb, the z-score is 0.612.

As for GGUCAGACAGCAAUUCACATT against Gpr146, the z-score is -2.7 (active).

On to GGACUUAUGAGCAAAUAAATT against Rprd1a, for which the z-score was 0.494.

For GCAUUAAAGUAGAAGGUCUTT against Snx31, the z-score is 0.812.

Consider GGCGUGUAUGUCAAAAAUATT against Grip1, for which the z-score is -0.201.

Take GCAGCCAUACAGCUUAUAUTT against Cyb561d2: the z-score was 0.382.

Consider GGUUAGCCAGCUGAAUCAATT against Cxxc4, for which the z-score was 1.89.

In the case of GGCUUUGAGAGGAACACCATT against Sh2d4b, the z-score is -2.49 (active).

Consider GCAUAUAAGAGAAGUGCCUTT against Parl, for which the z-score was 0.298.

With GGCAUUGACCCUUCUUGGATT against Stam2, the z-score was -0.395.

For GGAGUAUGCUGUCAAAAUCTT against Mknk1, the z-score is 0.259.

Consider CGAGAAUAUUCGCCCAACCTT against Erbb3, for which the z-score was 0.682.

As to GGAAGGAAGCAGAGAGUUATT against Ndel1, the z-score was 2.92 (active).

Consider GAGCAUCCGCUACUUGGUATT against Nmnat1, for which the z-score is 0.0484.

In the case of GGUUGUAAAGGAAGAGAAGTT against Lyve1, the z-score was 0.397.

For CCCUAAUCUGGUGAACGAUTT against Mfap5, the z-score was -1.05.

Take CCGUUGUAUAUACCAGUAUTT against Syt1: the z-score was 0.218.

Take GGUGGUUUGUGUUACAUUUTT against Ifnar2: the z-score was 2.38 (active).

For the sequence GCUCAUCAAGCUGUACCUATT against Eif2b1, the z-score is 1.16.

For CCAUCAUUGCUCGUAUUGGTT against Olfr656, the z-score is -2.9 (active).

On to GGAACAGUGCUUGUAUCAGTT against Clasrp, for which the z-score was 0.675.

As for GGCUUUUGACUUUACCCUATT against Acy3, the z-score is -1.3.

On to GGGAUAGUGUAAGUUAGUUTT against Dppa4, for which the z-score was -0.0875.

As for CCAUUAUUCUAGUGUCCUATT against Olfr1368, the z-score is -0.753.

For the sequence GCCAAGUACUCGUUUCCACTT against Wtap, the z-score is 0.826.

Take GCCAGAAAAGUACCACCAGTT against Slc35f4: the z-score is -1.15.

For the sequence GGAAAAAACGCACCAGCAUTT against Pou2f1, the z-score was 0.0271.

For GGAGAAGCAAAACUUUUAATT against Snrpa1, the z-score was -2.87 (active).

As for GGAUGUGCCUCGGUUGGAUTT against Gulo, the z-score is 0.663.

Turning to GCCCGAUUAAAAUAAAUUGTT against Arih2, the z-score is 0.636.

For the sequence GGUUCACAUCCUCCUCAGATT against Twist2, the z-score was 1.08.

For GGUGAAAUCCAGGAGUUUUTT against Rnd3, the z-score was 2.02 (active).

Take GGAUACAAAUCCAGAUUCUTT against Pex26: the z-score is -0.982.

Take GCUUCUUACAGUUUGCCCATT against Vmn1r65: the z-score was -0.859.

For GGGCUUUGGACAUCUCCUATT against Serpina3c, the z-score is -1.98.

For GGAAUACAGAUUUUUCAGATT against Frmd6, the z-score was -1.15.

Take GGAAAUAAGCAGCGCAUGCTT against Ippk: the z-score is -1.27.

On to GGAAGCUGUGGAGAAACUATT against Acox2, for which the z-score is 2.22 (active).

Consider GCCCAAGACGAAAAGAUACTT against Mrpl9, for which the z-score was 0.662.

As to GGAAGGGCAAGUUAUGAAATT against Fgf14, the z-score is 0.0843.

For the sequence GGAAUCAGCUAAUGAUUUCTT against Tyw1, the z-score was 0.819.

GGCACUUCAACAGCAGUUATT against Cep295: the z-score is -1.27.

As to CCAGUUCCGGUCAGAUUAUTT against Gnal, the z-score was -1.55.

Regarding GGCUUCUACCUUCGAGACUTT against Carns1, the z-score is -2.3 (active).

As to GGACAAGAACUUAGUGAUGTT against Emc9, the z-score is 0.522.

For the sequence GGGAUUGGUUAUUUUACAUTT against Trmt12, the z-score is -0.578.

For the sequence GGUUUUUCUGUCAAGUGCUTT against Lgr5, the z-score was -0.303.

In the case of GGCUCUCUGAGGAUUCGAATT against 4930544M13Rik, the z-score was -0.209.

In the case of CCCUCUUAGUAACUGGCUCTT against Cdhr4, the z-score was -0.0846.

“GGAAUGGUUUGGUGAGUUUTT against Pramel1”: the z-score is 0.859.

As to GGCCAAGUUCCUUUGCAUATT against Lacc1, the z-score was 0.274.

Take GCAUAUAAUGUCUAACUCGTT against Eml4: the z-score is -0.0328.

Turning to GGUUUUGGUUUUGUGGAAUTT against Srsf5, the z-score is 1.45.

With CUCUGUACUUGGGCAGGAATT against Cyp2c65, the z-score was 2.9 (active).

On to GGCGACGAAGUCACCUAUATT against Carhsp1, for which the z-score was -0.0404.

For the sequence GGGUGAGUGUCGGAACUUUTT against Sema6b, the z-score was -0.157.

In the case of GGGAGAGUGGAUCAUCAAUTT against P2ry10, the z-score was -0.0942.

As to “CCCACUUUGAAAAAGACUCTT against Mei4”, the z-score was 2.5 (active).

As to GGCUCUAUCUUAAAAUAACTT against 4930542C12Rik, the z-score is 0.125.

Regarding GGAUUUUUGAUGAUGUGUCTT against Arfgap1, the z-score is -0.795.

On to GGGAACAGCAUGAAGGAAGTT against Krt78, for which the z-score is 0.688.

GGCUUUAAGAUCACACAAATT against Snrpa: the z-score was 2.09 (active).

CCCUAUGAGCAAAUCACAUTT against Ppp3cc: the z-score was -0.499.

On to UAUACCUUAGUGCUGAGGGTT against Olfr736, for which the z-score was -1.02.

On to GAUGGACAAACGGAAGUGCTT against Iapp, for which the z-score was 0.322.

For the sequence GCCAAACUAUCAGAGAUGGTT against Slc38a7, the z-score is 0.0528.

GGAAAGAGCUUUUUAUUGUTT against Zfp235: the z-score was 0.145.

In the case of GGCAACUAUAAGUACAUAGTT against Gsta3, the z-score is 3.87 (active).

In the case of GGAUCACCAGACCUUUUUCTT against St7l, the z-score was -1.94.

For the sequence GGCUCAGUACUUUCUAAAATT against Vmn1r72, the z-score is -0.637.

With GGUUAUCCAACCUAGAAUATT against Tmlhe, the z-score was 0.74.

For GGUGAAAACAAUGACUUUGTT against Zbtb44, the z-score is 0.256.

As to CCGAUUGAAAUAUGAAUCCTT against Cuedc1, the z-score is 1.22.

For the sequence GGAUGAUAUCGGAGCCUGCTT against Clec4g, the z-score is 0.392.

Take GGUGUGUAUGGUGCUAGGATT against Olfr1507: the z-score was -2.43 (active).

As to GCUUGAUUAGGUAGGAAUATT against Stk32a, the z-score is -0.388.

As for GCAUUAAGCACGAGAAAAATT against Slc18a2, the z-score was 0.575.

For CGGCUCACUAGCAGUGUCUTT against Ppm1b, the z-score is -0.209.

As to GGAUAGCAAAUUCAUCACATT against Ptprg, the z-score is -0.214.

Consider “GGAACCAGAGGACAAAGACTT against Ccdc96”, for which the z-score was -2.43 (active).

On to CCAUUAACGUAAAUUCUGUTT against Ankrd13c, for which the z-score is -0.971.

With CCUACGACCUGAAGAUAGCTT against Dscc1, the z-score was -0.124.

For the sequence GGUUUUUCUAAGAGAACGGTT against Rnft1, the z-score is -0.558.

Turning to GGACAUUGCAUUGCUCAUGTT against Sec1, the z-score is -0.526.

As to GGAGAGCGAAGAAAAAAUGTT against Birc2, the z-score was -0.852.

Regarding GGACCUUGGGCAGAUUCAATT against Atp10d, the z-score was 0.54.

For the sequence CCAGGAUCAAAGAACUUAUTT against Olfr1424, the z-score is -3.39 (active).

As to GGGCUUAAGCUUUGAGGGUTT against Foxs1, the z-score is 0.213.

Turning to GGAGAAAGCAAGGAUAAUCTT against Rgs20, the z-score is 0.562.

On to GGAUUAGGUCAUUAUUAGGTT against Kcne3, for which the z-score was -0.202.

GGUGUUGAAAGUCAUUGUGTT against Med27: the z-score was -0.196.

Take GCAGUAGCGACGAAGGAUGTT against Rnf113a2: the z-score was -2.12 (active).

For the sequence GCGAAUCUCCACAAGAUGGTT against 2300002M23Rik, the z-score is -0.0187.

(Values after PubChem BioAssay AID1508600 (Functional Genomics Laboratory (NCATS/FGL), 2020).)
